For 100 compounds, inhibition results are on record in PubChem BioAssay AID449728 (The Scripps Research Institute Molecular Screening Center, 2010).

Among all 330,000 compounds or so, about 900 (0.27%) were called active.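 Rule for the calls: active = inhibition above the campaign's mean inhibition across all tested compounds plus 3 SD (cut at about 9.9% in these data); inactive = the rest.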 Only a selection was taken, and actives are over-represented in it overall.

This test can be described thus: E. coli V3065 growth inhibition, primary screen, counter-screen for AddAB inhibitor project, absorbance, OD600 (AID 449728).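 Note: uninfected addAB+ strain grown without phage in ampicillin broth; 0% = DMSO wells and 100% = ciprofloxacin 0.95 µg/ml wells.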 To be noted: 18 h, at 11.9 µM, hits give high values.
Consider `CCCCN(CC)CCNC(=O)c1[nH]c(C)c(C(C)=O)c1C`, for which the inhibition was -0.92% (inactive).

In the case of `CCOC(=O)C1=C(C)N=C2c3ccccc3C(=O)C2C1c1ccc(Br)cc1` (stereo not given), the inhibition was 0.42% (inactive).

`O=c1c(-c2ccc(Cl)cc2)[n+]([O-])c2ccccc2n1OCc1nc2ccccc2[nH]1`: the inhibition is 0.49% (inactive).

As to `O=C(NCC1CCCO1)/C(=C/c1ccc(Cl)cc1)NC(=O)c1ccccc1` (stereo not given), the inhibition is 0.6% (inactive).

Take `COCCCNC(=O)C1CCC(CNS(=O)(=O)c2ccc(OC)cc2)CC1` (stereo not given): the inhibition is -1.01% (inactive).

With `CN(C)CCCn1c(SCc2ccc(Cl)cc2)nnc1-c1ccncc1`, the inhibition is -1.29% (inactive).

For `COc1ccc(C(=O)/C=C/c2cccnc2)c(OC)c1`, the inhibition is -1.21% (inactive).

On to `CC(=O)Nc1ccc(S(=O)(=O)N(CCc2ccccc2)CC(=O)N/N=C/c2ccc(C(=O)O)cc2)cc1`, for which the inhibition was 2.71% (inactive).

In the case of `CSc1ccccc1NC(=O)C(C)N1C(=O)c2ccccc2S1(=O)=O` (stereo not given), the inhibition is -0.94% (inactive).

On to `CCOc1ccccc1NC(=S)N1CCN(c2cccc(C)c2C)CC1`, for which the inhibition was 0.08% (inactive).

For the compound `CSC(=S)N/N=C/c1c[nH]c2ccccc12`, the inhibition is 12.8% (active).

Regarding `O=C(Cn1cc(C(=O)c2cccs2)c2ccccc21)NCc1cccs1`, the inhibition is 0.18% (inactive).

As to `COc1ccc(C(=O)CC(=O)C(=O)Nc2cc([N+](=O)[O-])ccc2OC)cc1`, the inhibition was -2.64% (inactive).

As for `CC(=O)c1c(C)n([O-])c2ccccc2[n+]1=O`, the inhibition was 30.7% (active).

`O=C(Nc1ccc(Br)cn1)c1ccc([N+](=O)[O-])o1`: the inhibition was 32.3% (active).

With `O=S(=O)(c1ccc(Br)cc1)n1ccc2ccccc21`, the inhibition is 0.82% (inactive).

Take `C#CCSc1nnc(-c2sc3ccccc3c2Cl)o1`: the inhibition is 2.18% (inactive).

As for `COc1ccc(/C=C/C(=O)c2cc(Br)ccc(=O)c2O)cc1`, the inhibition is 10.9% (active).

On to `COc1ccc([C@H]2CC(=O)C=C(/C=C/c3ccccc3)C2)cc1`, for which the inhibition is -0.71% (inactive).

As to `O=C(CN1CCN(c2ccccn2)CC1)Nc1ccc(Br)cc1`, the inhibition is 2.27% (inactive).

As for `Cc1cc(C(=O)N/N=C/c2ccccn2)c2ccccc2n1`, the inhibition is -0.17% (inactive).

As for `COc1cccc(OC)c1C(=O)NC(=S)NCc1ccco1`, the inhibition was 1.37% (inactive).

With `O=C(NCC#CCSc1nnc(-c2cccc3ccccc23)o1)c1cccs1`, the inhibition is 10.2% (active).

Turning to `Cc1ccc(SCc2c(C(=O)N/N=C/c3cccnc3)nnn2-c2nonc2N)cc1`, the inhibition is 1.61% (inactive).

Turning to `O=C(Nc1ccccc1F)C1C2C=CC3(O2)C1C(=O)N(c1cccnc1)C3C(=O)NC1CCCCC1` (stereo not given), the inhibition was -0.09% (inactive).

In the case of `Oc1cccc(/C=N/Nc2ccc(Cl)nn2)c1O`, the inhibition was 19.4% (active).

Regarding `COc1ccc(-c2ccc(CCC(=O)O)n2NC(=O)c2ccc(C(C)(C)C)cc2)cc1`, the inhibition is 2.02% (inactive).

With `COC(=O)CSc1nc2c(c(C3CC=CCC3)c1C#N)CCC2` (stereo not given), the inhibition is 0.17% (inactive).

On to `CC(=O)NN1C(=O)c2ccccc2NC1c1ccccc1` (stereo not given), for which the inhibition was 0.86% (inactive).

`CCCCCCn1cc(C(=O)O)c(=O)c2cc(F)c(N3CCCCC3)cc21`: the inhibition is 1.34% (inactive).

Take `Cc1cccc(NC(=O)Cn2cc(C(=O)c3ccco3)c3ccccc32)c1`: the inhibition is 16.6% (active).

Turning to `CCNC(=S)N1CCN(c2ncccn2)CC1`, the inhibition was 0.78% (inactive).

For `CCCc1nc(N)nc2c1C(=O)CC(C)(C)C2`, the inhibition is 0% (inactive).

In the case of `CCn1cc(S(=O)(=O)c2cccc(C)c2)c(=O)c2cc(F)c(N3CCN(C)CC3)cc21`, the inhibition was -4.05% (inactive).

For the compound `Cc1occc1C(=O)NC1CCCN(Cc2ccc(CC(C)C)cc2)C1` (stereo not given), the inhibition is -0.68% (inactive).

Turning to `CCOc1ccccc1NC(=O)C12CC3CC(C1)CC(c1ccc(C)cc1)(C3)C2`, the inhibition is 26.6% (active).

On to `CC1CC(C)CN(CCOc2cccc3ccccc23)C1` (stereo not given), for which the inhibition was 0.17% (inactive).

On to `O=C(Nc1ccc(Br)cn1)c1ccc([N+](=O)[O-])cc1Cl`, for which the inhibition was 2.77% (inactive).

For `CC(=O)OCCOCn1cnn2c(=O)c(Br)c(C)nc12`, the inhibition was -2.04% (inactive).

With `O=C(NCC1CCCO1)C(C(=O)c1ccccc1)n1cc(Cl)ccc1=O` (stereo not given), the inhibition was 96.6% (active).

Consider `CC(C)(C)N(Cc1ccccc1)C(=O)COC(=O)CCc1c[nH]c2ccccc12`, for which the inhibition was -1.13% (inactive).

`Cc1nc2ccccc2nc(=O)c1NNc1ccc([N+](=O)[O-])cc1`: the inhibition was -0.37% (inactive).

Turning to `Nc1nonc1-n1nnc(C(=O)N/N=C/c2cc(Br)ccc2O)c1CSC1=NCCS1`, the inhibition is 12.6% (active).

With `COc1cc(OC)c2c(c1)OC(=O)CC2c1cc(OC)c(OC)c(OC)c1` (stereo not given), the inhibition was 2.5% (inactive).

As to `O=C(NNC(=O)c1cc(S(=O)(=O)N2CCCCC2)ccc1Cl)c1ccccc1O`, the inhibition was 10.3% (active).

For the compound `O=C(COC(=O)c1c(Cl)cccc1Cl)Nc1cccc(S(=O)(=O)NC2=NCCCCC2)c1`, the inhibition was -2.98% (inactive).

As for `CCn1c(=O)c([N+](=O)[O-])c(NCc2ccc3c(c2)OCO3)c2ccccc21`, the inhibition was 0.41% (inactive).

On to `COc1ccc(C(=O)NCC(=O)N/N=C/c2ccc([N+](=O)[O-])o2)cc1OC`, for which the inhibition was 5.52% (inactive).

In the case of `Oc1c(Cl)cc(Cl)c(Cl)c1Cc1c(O)c(Cl)cc(Cl)c1Cl`, the inhibition was 12.2% (active).

Consider `COC(=O)c1sc(SC)c(S(=O)(=O)C(C)C)c1N/N=C(\C#N)S(=O)(=O)c1ccccn1`, for which the inhibition was -1.95% (inactive).

Regarding `Cc1ccc(C23CC4CC(CC(C(=O)NCC(=O)O)(C4)C2)C3)cc1`, the inhibition is 1% (inactive).

On to `Cc1ccc(NC(=O)CN(C)C(=O)c2ccc(Br)o2)cc1`, for which the inhibition is 0.43% (inactive).

Regarding `COc1ccc2oc(=N)c(C(=O)Nc3ccc(Br)cc3)cc2c1`, the inhibition was -1.46% (inactive).

On to `CCCCNC(=O)c1cn(CC)c2cc(N3CCN(C(=O)c4ccco4)CC3)c(F)cc2c1=O`, for which the inhibition was 5.88% (inactive).

Turning to `O=C(CN1C(=O)COc2ccc(Cl)cc21)N1CCOCC1`, the inhibition was 1.26% (inactive).

On to `Cc1[nH]nc(SCC(=O)NCC(C)C)c1[N+](=O)[O-]`, for which the inhibition was -0.08% (inactive).

`CC(=O)NC12CC3CC(C1)CC(C(=O)N1CCN(S(=O)(=O)c4cccs4)CC1)(C3)C2`: the inhibition is -1.77% (inactive).

With `COc1ccc(CSc2nnnn2-c2ccc(O)cc2)cc1F`, the inhibition was -0.34% (inactive).

As for `COc1cc(OC)cc(-c2c(C#Cc3ccsc3)c3cc(-c4ccc(SC)cc4)ccc3n2C)c1`, the inhibition was 0.52% (inactive).

Regarding `CCOc1ccc(/C=C/C(=O)OCC(=O)c2ccccc2OC)cc1OC`, the inhibition is 2.19% (inactive).

For `CC(=O)Oc1ccccc1C(=O)Nc1ncc([N+](=O)[O-])s1`, the inhibition is 11.2% (active).

As to `O=C(OCC1O[C@@H](OC(=O)c2cc(O)c(O)c(O)c2)[C@@H](OC(=O)c2cc(O)c(O)c(O)c2)[C@@H](OC(=O)c2cc(O)c(O)c(O)c2)[C@@H]1OC(=O)c1cc(O)c(O)c(O)c1)c1cc(O)c(O)c(O)c1` (stereo not given in full), the inhibition was 23.6% (active).

Turning to `O=C(CSc1ccccn1)N1CCN(S(=O)(=O)c2ccc(Cl)cc2)CC1`, the inhibition was -1.3% (inactive).

Consider `C/C(=C/C(=O)N1CCN(C)CC1)C(=O)O`, for which the inhibition is 0.17% (inactive).

`COc1cc(Cl)c(C)cc1NC(=O)COC(=O)c1cc(SC)ccc1Cl`: the inhibition is -0.93% (inactive).

As for `CC(C)(C)NC(=O)COC(=O)c1cc(Br)ccc1Cl`, the inhibition is -0.09% (inactive).

`CCOC(=O)N1CCN(Cc2nc3cc(NC(=O)CC)ccc3n2CC)CC1`: the inhibition is -0.18% (inactive).

Turning to `C=CCn1c(=O)c(C(=O)NCc2ccc3c(c2)OCO3)c(O)c2ccccc21`, the inhibition was 13.5% (active).

Take `OCc1ccc(-c2ccccc2)c(-c2ccccc2)c1`: the inhibition is -4.27% (inactive).

As for `C=CC1=C(C(=O)O)N2C(=O)[C@@H](NC(=O)/C(=N/OCC(=O)O)c3csc(N)n3)[C@H]2SC1`, the inhibition is 97.6% (active).

On to `COc1ccc(NC(=O)c2ccccc2[N+](=O)[O-])cc1OC`, for which the inhibition was -1.73% (inactive).

On to `CCCCC(=O)Nc1nnc(S(=O)(=O)N(C)Cc2ccco2)s1`, for which the inhibition is 1.69% (inactive).

Consider `CN1CCN(C(c2cc3cc4c(cc3[nH]c2=O)OCCO4)c2nnnn2C2CCCC2)CC1` (stereo not given), for which the inhibition was 0.75% (inactive).

For the compound `O=C(NC(=S)Nc1ncccn1)c1ccccc1Br`, the inhibition was 0.5% (inactive).

Consider `CCC1(C)Cc2c(sc3[nH]c(=S)n(Cc4ccccc4)c(=O)c23)CO1` (stereo not given), for which the inhibition was -1.73% (inactive).

For the compound `O=C(Cc1c(F)cccc1Cl)Nc1ncc([N+](=O)[O-])s1`, the inhibition is 7.15% (inactive).

On to `CN(C)[C@@H]1C(=O)C(C(N)=O)=C(O)[C@@]2(O)C(=O)C3=C(O)c4c(O)ccc(Cl)c4[C@@H](O)[C@H]3C[C@@H]12`, for which the inhibition was 102% (active).

As to `Cc1ccccc1NC(=O)NC1(C(=O)N2CCCC2)CCCCC1`, the inhibition was -1.26% (inactive).

Take `Brc1ccc(/C=N/N2CCN(C3c4ccccc4-c4ccccc43)CC2)s1`: the inhibition is 0.91% (inactive).

With `Cc1ccc(OC(=O)c2ccccc2C(=O)OCC(F)(F)C(F)F)cc1`, the inhibition is 0.25% (inactive).

Regarding `CCc1ccccc1NC(=O)CN(c1ccc(OC)cc1OC)S(=O)(=O)c1ccccc1[N+](=O)[O-]`, the inhibition was -0.37% (inactive).

On to `Cc1cnc(C(=O)OCC(=O)NCCCc2ccccc2)cn1`, for which the inhibition was -0.78% (inactive).

Take `COc1ccc(NC(=O)CSc2nc(SC)ns2)c(OC)c1`: the inhibition is -1.11% (inactive).

`CCOc1ccccc1NC(=O)Cc1cccs1`: the inhibition is 1.04% (inactive).

As to `CCCCNC(=O)Nc1c(C)cc(SC#N)cc1C`, the inhibition is 2.5% (inactive).

Turning to `CCCCOC(=O)CCCc1ccc([N+](=O)[O-])cc1[N+](=O)[O-]`, the inhibition was 0.76% (inactive).

Regarding `CC[C@H](C)[C@@H](C(=O)N1CCNCC1)n1cc([C@@H](N)Cc2ccc(O)cc2)nn1`, the inhibition is -1.2% (inactive).

In the case of `Nc1nonc1-n1nnc(C(=O)N/N=C/c2ccccc2O)c1CN1CCCC1`, the inhibition is -0.26% (inactive).

With `Cc1cccc(NC(=O)c2ccc([N+](=O)[O-])o2)c1`, the inhibition is 27.2% (active).

Take `O=C(/C=C/c1ccc([N+](=O)[O-])o1)NNC(=O)c1ccc(F)cc1`: the inhibition is 97.9% (active).

For `Cc1ccc(CN2CCC(N3CCC(C(=O)NCC4CCCO4)CC3)CC2)o1` (stereo not given), the inhibition is -1.01% (inactive).

In the case of `COc1ccc(Br)cc1/C=N/Nc1ccc(Cl)c(C(=O)O)c1`, the inhibition is -3.01% (inactive).

Regarding `CSc1cc(C)[nH]c(=O)n1`, the inhibition is -2.18% (inactive).

As to `COc1ccc(C(=O)c2c3ccc([N+](=O)[O-])cc3[n+]([O-])n2CCCN)cc1`, the inhibition was 9.95% (active).

On to `CC12C(=O)N(n3cnnc3)C(=O)C1C1C=CC2C1` (stereo not given), for which the inhibition is 1.48% (inactive).

With `O=C(CCC(=O)NNc1nc2ccccc2c2nc(-c3ccccc3)nn12)NCCCN1CCCC1=O`, the inhibition was -1.57% (inactive).

Regarding `CC1CC1C(=O)OCC(=O)c1c(N)n(C)c(=O)n(C)c1=O` (stereo not given), the inhibition was -1.26% (inactive).

On to `CC(C)C(C(=O)NCc1ccco1)N(CC1CCCO1)C(=O)CNS(=O)(=O)c1ccc(F)cc1` (stereo not given), for which the inhibition was 0.85% (inactive).

For the compound `COC(=O)C1=C(C)NC2=C(C(=O)c3ccccc32)C1c1ccc(-c2ccc(C(=O)O)cc2)o1` (stereo not given), the inhibition was 1.44% (inactive).

In the case of `O=C(Nc1cccc2c1N(C(=O)c1ccco1)CCC2)c1ccco1`, the inhibition was 0.81% (inactive).
